{"source": "PubChem BioAssay AID2315", "about": "(National Center for Advancing Translational Sciences (NCATS), 2010)", "note": "The whole screen tested about 290,000 compounds, of which about 27,000 (9.3%) were called active. The list comes from a sample in which actives are over-represented; it also holds similar structures and randomly drawn compounds. A number with no mark means an inactive call. No stated cut-off is given here; in the data, active means inhibition mostly above about 28% (no sharp cut-off); inactive means mostly below about 43%."}
{"test": "A qHTS for Small Molecule Inhibitors of Shiga Toxin; further: 0% is about no effect", "details": "Vero cells, Shiga toxin protein synthesis inhibition reporter; at 38.7 µM, stronger effect = higher value"}
{"compound": "O=C(NNS(=O)(=O)c1ccc(F)cc1)c1ccc([N+](=O)[O-])cc1Cl", "inhibition": "30.1%"}
{"compound": "Cn1c(COc2ccc(Cl)cc2)nc2ccccc2c1=O", "inhibition": "46% (active)"}
{"compound": "O=C(NCc1ccccn1)c1cc2ccccc2oc1=O", "inhibition": "72.4% (active)"}
{"compound": "COc1ccc(CNC(=O)COc2cccnc2[N+](=O)[O-])cc1", "inhibition": "-2.63%"}
{"compound": "O=C(Nc1ccc(S(=O)(=O)N2CCCC2)cc1Cl)C1=COCCO1", "inhibition": "-24.5%"}
{"compound": "COc1ccc(S(=O)(=O)NC(C)C(=O)N2CCCCCC2)cc1", "note": "(centres undefined)", "inhibition": "-16.1%"}
{"compound": "O=C(CN1C(=O)COc2ccccc21)Nc1ccc(F)cc1", "inhibition": "74.4% (active)"}
{"compound": "COc1ccccc1N1CCC(N2CCN(CC(C)(C)C)C(CCO)C2)CC1", "note": "(centres undefined)", "inhibition": "-5.66%"}
{"compound": "Cc1nc2nc[nH]n2c(=O)c1C/C=C/c1ccccc1", "inhibition": "-3.93%"}
{"compound": "COc1ccc(CCNC(=O)C(=O)NCc2ccccc2C)cc1OC", "inhibition": "-10.9%"}
{"compound": "Cc1ccc(S(=O)(=O)Oc2ccc(/C=N/NC(=O)c3ccncc3)cc2)cc1", "inhibition": "9.5%"}
{"compound": "CO/N=C/CC(=O)c1ccc(OC)cc1", "inhibition": "91.1% (active)"}
{"compound": "Cc1nc2cc(NC(=O)NCc3ccccc3)ccc2o1", "inhibition": "44.8% (active)"}
{"compound": "O=c1c2c(nc3nc[nH]n13)CCC2", "inhibition": "11.8%"}
{"compound": "O=C(N[C@@H](Cc1ccccc1)C(=O)OCc1ccccc1)c1nc[nH]c1C(=O)N[C@@H](Cc1ccccc1)C(=O)OCc1ccccc1", "inhibition": "-7.22%"}
{"compound": "O=C(CSc1nc(-c2ccco2)cc(C(F)(F)F)n1)NCc1cccs1", "inhibition": "-12.1%"}
{"compound": "O=C(CNC(=O)[C@@H]1Cc2ccccc2CN1)NC1CCCCC1", "inhibition": "-13.1%"}
{"compound": "CSCCNC(=O)c1ccc2nc(Cc3ccccc3F)oc2c1", "inhibition": "49.7% (active)"}
{"compound": "CCN(C(=O)C1CCCN(c2nc(-c3ccc(OC)cc3)no2)C1)c1ccc(OC)cc1", "note": "(centres undefined)", "inhibition": "9.76%"}
{"compound": "O=C(NCCN1CCOCC1)/C(=C/c1ccc(F)cc1)NC(=O)c1ccccc1", "inhibition": "-6.87%"}
{"compound": "CCN(CC)c1ccc(/C=N/NC(=O)CNC(=O)c2cccnc2)cc1", "inhibition": "-12.8%"}
{"compound": "Cc1ccc(C(C(=O)NC2CCCC2)N(Cc2ccco2)C(=O)CCC(=O)Nc2ccccn2)cc1", "note": "(centres undefined)", "inhibition": "-14.7%"}
{"compound": "O=C(c1cccc([N+](=O)[O-])c1)N1CCN(C(=O)c2ccco2)CC1", "inhibition": "-3.08%"}
{"compound": "CCS(=O)(=O)C1=NSC2=NC(=O)/C(=C\\c3ccc(OS(=O)(=O)c4ccccc4)cc3)C(=N)N21", "inhibition": "14.7%"}
{"compound": "CC(C)N1CCc2c(sc(NC(=O)Cc3ccccc3)c2C#N)C1", "inhibition": "2.11%"}
{"compound": "Cc1nc2sccn2c(=O)c1S(=O)(=O)NCCc1ccccc1", "inhibition": "-9.77%"}
{"compound": "CCOc1ccc(S(=O)(=O)N2CCC(C(=O)NCc3ccccn3)CC2)cc1Cl", "inhibition": "3.21%"}
{"compound": "O=C1N=C(N2CCOCC2)S/C1=C\\C=C/c1ccccc1", "inhibition": "66.1% (active)"}
{"compound": "c1ccc(CN2CCC(N=C3NN=C(c4ccc5c(c4)OCCO5)CS3)CC2)cc1", "inhibition": "116% (active)"}
{"compound": "Cc1cccc(N(C(=O)Cn2nnc(-c3ccc(C)o3)n2)C(C(=O)NC2CCCC2)c2ccncc2)c1", "note": "(centres undefined)", "inhibition": "-3.72%"}
{"compound": "COc1ccccc1C(=O)CSc1cccc[n+]1[O-]", "inhibition": "-1.48%"}
{"compound": "NC(=O)c1cc(S(=O)(=O)N2CCCC2)ccc1OCc1ccc(F)cc1", "inhibition": "-10.2%"}
{"compound": "COc1cc(/C=N/NC(=O)Nc2ccccc2)ccc1OCCOc1ccccc1C", "inhibition": "-4.02%"}
{"compound": "Cc1nnc2n1N=C(c1ccccc1)CS2", "inhibition": "-5.72%"}
{"compound": "O=C(Cn1c(NCCO)nc2ccccc21)c1ccc(Cl)cc1Cl", "inhibition": "-8.74%"}
{"compound": "O=C(Nc1ccc(C2CC2(Cl)Cl)cc1)c1cccc([N+](=O)[O-])c1", "note": "(centres undefined)", "inhibition": "76.3% (active)"}
{"compound": "O=C(CCN1C(=O)[C@H]2CC=CC[C@H]2C1=O)NCc1nc(-c2ccccc2)no1", "inhibition": "24.8%"}
{"compound": "CC(C)(C)c1ccc(C(=O)NNC(=O)Cc2ccccc2)cc1", "inhibition": "76.6% (active)"}
{"compound": "COC(=O)Nc1ccc(S(=O)(=O)Nc2cc(OC)nc(OC)n2)cc1", "inhibition": "-3.18%"}
{"compound": "CN(C)c1ccc(CNC(=O)CN2C(=O)COc3ccc(S(=O)(=O)N4CCCC4)cc32)cc1", "inhibition": "-2.88%"}
{"compound": "COc1ccccc1NC(=O)N1CCCC1C(=O)NCc1cccs1", "note": "(centres undefined)", "inhibition": "-1.36%"}
{"compound": "Oc1ccc(Br)cc1C=Nc1ccc2[nH]ncc2c1", "inhibition": "-11.4%"}
{"compound": "CS(=O)(=O)c1ccc2nc(NC(=O)C3CCCCC3)sc2c1", "inhibition": "22.9%"}
{"compound": "N#Cc1ccc(C(=O)Nc2cccc3cccnc23)c(F)c1", "inhibition": "-0.419%"}
{"compound": "CCOC(=O)c1ccc2[nH]c3c(c2c1)CCCC3NC=O", "note": "(centres undefined)", "inhibition": "90.9%"}
{"compound": "COc1ccc(CNC(=O)c2cc(C(=O)C3CC3)c[nH]2)cc1", "inhibition": "27.9%"}
{"compound": "Cc1ccc(Cn2nnc3c(=O)[nH]c(C4CCN(S(=O)(=O)/C=C/c5ccccc5)CC4)nc32)cc1", "inhibition": "-13.7%"}
{"compound": "Cc1nnc(NC(=O)/C=C/c2ccco2)s1", "inhibition": "45.9% (active)"}
{"compound": "CN(C)c1ccc(/C=C2\\NC(=S)N(Cc3ccccc3)C2=O)cc1", "inhibition": "3.47%"}
{"compound": "COC(=O)CN1C(=O)C(C)(C)Oc2ccc(C(=O)Nc3cccc(OC)c3)cc21", "inhibition": "-0.621%"}
{"compound": "N#Cc1ccc(/C=C2\\CCn3c2nc2cc(C(=O)O)ccc2c3=O)cc1", "inhibition": "-9.62%"}
{"compound": "CCn1c2ccccc2c2cc(NC(=O)CNC)ccc21", "inhibition": "-4.7%"}
{"compound": "NS(=O)(=O)c1ccc(NC(=O)COC(=O)c2cc3ccccc3oc2=O)cc1", "inhibition": "16.5%"}
{"compound": "CN(C)c1nc(NN)nc(Nc2ccc(F)cc2)n1", "inhibition": "-6.82%"}
{"compound": "CC/C(=N\\NC(=O)c1c(C)nc2ccccn12)c1ccc(Cl)cc1", "inhibition": "-1.53%"}
{"compound": "O=C(NCc1ccncc1)C1CCCN(S(=O)(=O)c2ccc(Br)cc2)C1", "note": "(centres undefined)", "inhibition": "-9.96%"}
{"compound": "CCC(NC(=O)c1cc(COc2ccc(F)c(F)c2)on1)c1ccncc1", "note": "(centres undefined)", "inhibition": "52.5% (active)"}
{"compound": "O=[N+]([O-])c1cccc(C2=NCCS2)c1", "inhibition": "8.55%"}
{"compound": "N/C(=N\\OC(=O)/C=C/c1ccccc1)c1ccc(Br)cc1", "inhibition": "6.16%"}
{"compound": "COc1cccc(C2CC(c3cccs3)=NN2C(=O)CSC2=NCCS2)c1OC", "note": "(centres undefined)", "inhibition": "-5.1%"}
{"compound": "CCc1nnc(NC(=O)c2nc3nccc(C)n3n2)s1", "inhibition": "2.51%"}
{"compound": "C=CCn1c(SCc2ccccc2)nc2c1c(=O)[nH]c(=O)n2C", "inhibition": "-10.2%"}
{"compound": "Cc1cccc([C@@H]2[C@@H]3C(=O)N(C)C(=O)[C@@H]3[C@@H]3C(=O)Nc4ccccc4C(=O)N23)c1", "inhibition": "-2.83%"}
{"compound": "COc1ccccc1C(=O)Nn1cnnc1", "inhibition": "-6.2%"}
